According to PubChem BioAssay:
The source made the active and inactive calls. Unless noted, how the calls were made is not given here.

Columns and labels:
[1] = compound effects on lung adenocarcinoma cell viability – A549, calcein-AM fluorescence, 48 h, basal, profiling panel (AID 1162); settings: higher = more signal; further: test concentration not given here
[2] = compound effects on differentiated 3T3-L1 adipocyte viability – cell-based, 3T3-L1 adipocytes, calcein-AM fluorescence, 48 h, basal, profiling panel (AID 1163); settings: 3T3-L1 adipocytes viability, higher = more signal; further: test concentration not given here
[3] = compound effects on hepatocellular carcinoma cell viability – HepG2, calcein-AM fluorescence, 48 h, basal, profiling panel (AID 1164); settings: higher = more signal; further: test concentration not given here
[4] = compound effects on multiple myeloma cell viability – MM1S, calcein-AM fluorescence, 48 h, basal, profiling panel (AID 1165); settings: higher = more signal;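 further: viability of MM1S multiple myeloma cells under basal unstimulated conditions; test concentration not given here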
[5] = calcein-AM signal in unstimulated myeloma cells – cell-based, calcein-AM fluorescence, 48 h, PK04 Diversity Set, profiling panel (AID 1166); settings: RPMI8226 myeloma viability, higher = more signal;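 further: cells grown under basal conditions without added stimulus; test concentration not given here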
[6] = JC-1 mitochondrial signal, unstimulated HepG2 cells – cell-based, JC-1 fluorescence, 24 h, 100 nL compound, profiling panel (AID 1167); settings: HepG2 mitochondrial potential, higher = more signal; further: test concentration not given here
[7] = JC-1 mitochondrial signal, unstimulated adipocytes – cell-based, JC-1 fluorescence, 3T3-L1 adipocytes, 24 h, 100 nL compound, profiling panel (AID 1168); settings: JC-1 mitochondrial fluorescence, higher = more signal, called active from +8 up or from −8 down; further: test concentration not given here
[8] = JC-1 mitochondrial signal, unstimulated myeloma cells – cell-based, JC-1 fluorescence, RPMI8226, 24 h, 100 nL compound, profiling panel (AID 1169); settings: JC-1 mitochondrial potential fluorescence, higher = more signal; further: test concentration not given here
[9] = JC-1 mitochondrial signal, unstimulated MM1S myeloma – cell-based, JC-1 fluorescence, 24 h, 100 nL compound, profiling panel (AID 1170); settings: MM1S mitochondrial potential, higher = more signal; further: test concentration not given here
[10] = resazurin metabolic signal in A549 cells – cell-based, resazurin fluorescence, 24 h, PK04 Diversity Set, profiling panel (AID 1171); settings: A549 viability, higher = more signal, called active from +8 up or from −8 down; further: test concentration not given here
[11] = resazurin metabolic signal in HepG2 cells – cell-based, resazurin fluorescence, 24 h, PK04 Diversity Set, profiling panel (AID 1172); settings: HepG2 viability, higher = more signal; further: test concentration not given here
[12] = budding yeast growth changes without added modifier – OD600, strain BY4716, 24 h, basal condition, primary screen (AID 1173); settings: S. cerevisiae BY4716 growth, OD600, 24 h; higher = more signal, called active from +8 up or from −8 down
[13] = viability profiling in MM1S myeloma cells – cell-based, resazurin fluorescence, basal, 24 h, PK04 Diversity Set, profiling panel (AID 1174); settings: higher = more signal, called active from +8 up or from −8 down; further: test concentration not given here
[14] = target: Dihydroorotate dehydrogenase (quinone), mitochondrial (Plasmodium falciparum (isolate 3D7)) (UniProt Q08210); experiment: inhibition of P. falciparum DHODH – biochemical, C-terminal His tag, absorbance 600 nm, primary screen (AID 1175); settings: PfDHODH enzyme, DCIP absorbance 600 nm; higher = more signal, called active from +8 up or from −8 down;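 further: recombinant parasite enzyme with a five histidine tag at its C terminus; test concentration not given here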
[15] = inhibition of PAO1 biofilm formation – strain PAO1, LB-PBS medium, absorbance 600 nm, primary screen (AID 1176); further: test concentration not given here; settings: P. aeruginosa PAO1 growth/biofilm, A600, 12 h; higher = more signal
[16] = growth modulation of vineyard yeast isolate – strain RM11-1a, OD600, basal, 24 h, primary screen (AID 1177);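 further: cultures grown under basal conditions with no added stressor; test concentration not given here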; settings: S. cerevisiae RM11-1a growth, OD600, 24 h; higher = more signal, called active from +8 up or from −8 down
[17] = growth of efflux-deficient E. coli DRC39 – strain DRC39, OD650, 24 h, E. coli filamentation inducers, primary screen (AID 1178);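 further: growth measured as culture turbidity by optical density at 650 nm; test concentration not given here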; settings: E. coli DRC39 acrAB, higher = more signal, called active from +8 up or from −8 down
[18] = growth of efflux-deficient E. coli DRC39 – strain DRC39, OD650, 48 h, E. coli filamentation inducers, primary screen (AID 1179);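 further: screen aims at cell division blockers that make cells filament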; settings: E. coli DRC39 delta-acrAB growth, higher = more signal, called active from +8 up or from −8 down
[19] = viability profiling in RPMI8226 myeloma cells – cell-based, resazurin fluorescence, basal, 24 h, PK04 Diversity Set, profiling panel (AID 1180); settings: higher = more signal;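 further: RPMI8826 multiple myeloma cell line at 5000 cells per well; test concentration not given here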
[20] = target: E3 ubiquitin-protein ligase XIAP (Homo sapiens) (UniProt P98170); experiment: small molecules binding XIAP protein – biophysical, small-molecule microarray, fluorescence 635 nm, primary screen (AID 1181); settings: higher = more signal;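 further: score merges 667 nm emission and signal to noise over triplicate slides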
Chain of E3 ubiquitin-protein ligase XIAP (Homo sapiens) (P98170 whole entry, looked up): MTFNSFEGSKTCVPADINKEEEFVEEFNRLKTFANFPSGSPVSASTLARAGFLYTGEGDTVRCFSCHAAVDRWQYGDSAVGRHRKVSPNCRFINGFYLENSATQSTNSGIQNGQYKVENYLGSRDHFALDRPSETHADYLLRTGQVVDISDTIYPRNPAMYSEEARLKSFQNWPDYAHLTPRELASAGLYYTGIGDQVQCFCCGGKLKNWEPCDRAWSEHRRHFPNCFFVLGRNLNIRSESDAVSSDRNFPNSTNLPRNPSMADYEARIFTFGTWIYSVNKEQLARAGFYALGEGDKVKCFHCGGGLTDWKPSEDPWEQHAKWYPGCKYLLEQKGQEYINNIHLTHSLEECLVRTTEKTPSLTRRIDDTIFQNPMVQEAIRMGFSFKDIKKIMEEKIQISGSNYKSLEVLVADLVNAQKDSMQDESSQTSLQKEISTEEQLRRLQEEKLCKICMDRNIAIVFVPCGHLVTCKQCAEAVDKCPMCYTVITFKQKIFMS

Chain of Dihydroorotate dehydrogenase (quinone), mitochondrial (Plasmodium falciparum (isolate 3D7)) (Q08210 whole entry, looked up): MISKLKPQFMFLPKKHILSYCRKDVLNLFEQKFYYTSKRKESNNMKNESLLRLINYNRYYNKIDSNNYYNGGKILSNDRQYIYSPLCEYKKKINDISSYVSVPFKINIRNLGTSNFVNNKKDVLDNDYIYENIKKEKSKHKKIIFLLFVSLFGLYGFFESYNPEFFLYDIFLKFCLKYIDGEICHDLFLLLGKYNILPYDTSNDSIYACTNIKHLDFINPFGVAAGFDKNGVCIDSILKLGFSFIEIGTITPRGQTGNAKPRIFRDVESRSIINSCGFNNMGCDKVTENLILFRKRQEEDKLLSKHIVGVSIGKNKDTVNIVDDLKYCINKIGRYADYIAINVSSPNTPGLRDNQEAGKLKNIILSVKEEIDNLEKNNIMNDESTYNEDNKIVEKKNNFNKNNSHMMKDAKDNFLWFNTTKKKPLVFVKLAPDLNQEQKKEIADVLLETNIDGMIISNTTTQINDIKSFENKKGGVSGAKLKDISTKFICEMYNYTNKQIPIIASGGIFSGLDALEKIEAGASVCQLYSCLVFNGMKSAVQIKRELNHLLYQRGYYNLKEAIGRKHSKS

SMILES | z-score [1] | z-score [2] | z-score [3] | z-score [4] | z-score [5] | z-score [6] | z-score [7] | z-score [8] | z-score [9] | z-score [10] | z-score [11] | z-score [12] | z-score [13] | composite z-score [14] | z-score [15] | z-score [16] | z-score [17] | z-score [18] | z-score [19] | composite z-score [20]
CCOC(=O)C=Cc1cc(F)ccc1O | -1.13 | 0.749 | -0.714 | -0.633 | -1.39 | -1.19 | -0.966 (inactive) | 0.287 | -0.0774 | 0.0142 (inactive) | -0.338 | -12.6 (active) | -0.99 (inactive) | -1.09 (inactive) | -0.0727 (inactive) | -23.2 (active) | -1.01 (inactive) | -1.31 (inactive) | -0.935 | -0.196
CN(C)CCCCNC(=O)[C@H]1C[C@H]2C(=O)N[C@@H](CCCC[N+](C)(C)C)C(=O)N2[C@H]1c1ccc(O)cc1 | -0.0568 | 0.29 | -0.172 | -0.178 | 0.733 | -0.445 | -0.763 (inactive) | -0.101 | -0.203 | 0.625 (inactive) | 0.351 | -0.0503 (inactive) | 1.4 (inactive) | -0.308 (inactive) | -1.16 (inactive) | -1.11 (inactive) | 0.494 (inactive) | 0.56 (inactive) | 0.643 | -0.0599
COc1ccc([Si](C)(C)[C@H]2[C@H](CCO)O[C@@]3(C(=O)N(Cc4ccccc4)c4ccc(N5C(=O)c6ccccc6Oc6ccccc65)cc43)[C@@H]2C)cc1 | -1.01 | 0.271 | -3.26 | -1.7 | -3.51 | 0.0091 | -0.404 (inactive) | -0.896 | -1.53 | -2.28 (inactive) | -1.6 | 1.09 (inactive) | -4.24 (inactive) | 0.906 (inactive) | 2.38 (inactive) | 3.48 (inactive) | 0.0105 (inactive) | -0.615 (inactive) | -3.34 | -0.172
COCCCNC(=O)[C@@]1(Sc2ccc(C)cc2)CC(=O)N(C(C)C)[C@@H]1c1ccc(CO)cc1I | 0.781 | 1.74 | -1.16 | -2.2 | -2.38 | 0.544 | -0.0068 (inactive) | -0.205 | -2.75 | 0.534 (inactive) | -0.312 | -3.22 (inactive) | -2.35 (inactive) | -0.642 (inactive) | 0.394 (inactive) | -1.82 (inactive) | 0.0841 (inactive) | -0.0194 (inactive) | -1.97 | -0.37
CC(C)OC(=O)CC(=O)CC(O)c1ccc([N+](=O)[O-])cc1 (stereo not given) | 1.78 | -0.228 | 0.714 | 0.772 | 0.159 | 0.775 | 0.377 (inactive) | -0.121 | -0.359 | -0.741 (inactive) | -0.55 | -1.41 (inactive) | -0.119 (inactive) | -1.12 (inactive) | -0.088 (inactive) | 0.0857 (inactive) | -0.346 (inactive) | 0.0547 (inactive) | -0.0948 | -0.212
CC(=O)n1cc(C(O)C2C=CC3C(=O)N(c4ccccc4)C(=O)C3N2Nc2ccc(C(C)C)cc2)c2ccccc21 (stereo not given) | -0.545 | -0.745 | -1.08 | -0.829 | -1.33 | -0.975 | -1.16 (inactive) | -0.886 | 0.299 | 0.169 (inactive) | -1.41 | -2.33 (inactive) | -1.12 (inactive) | 0.708 (inactive) | 1.44 (inactive) | 1.36 (inactive) | -0.0648 (inactive) | -0.0683 (inactive) | -1.06 | 0.0072
[N-]=[N+]=NCc1ccccc1[C@@H]1OC(c2ccc(OCCCO)cc2)=N[C@]1(Cc1ccccc1N=[N+]=[N-])C(=O)NCCN1CCOCC1 | 0.0239 | 0.727 | 0.695 | -1.17 | -1.09 | 0.988 | 0.564 (inactive) | -0.96 | -0.212 | 0.162 (inactive) | -0.591 | -2.33 (inactive) | 0.0903 (inactive) | -0.549 (inactive) | 0.385 (inactive) | -0.186 (inactive) | 0.191 (inactive) | -0.215 (inactive) | -0.846 | -0.0826
O=C1C[C@@](C(=O)NCc2ccccc2)(c2ccc([N+](=O)[O-])cc2)[C@@H](c2ccc(CO)cc2I)N1CC12CC3CC(CC(C3)C1)C2 | -1.84 | 0.684 | -2.67 | -2.99 | -4.33 | 0.878 | -0.473 (inactive) | -1.03 | -0.91 | -1.63 (inactive) | -1.28 | -0.787 (inactive) | -1.73 (inactive) | -0.0036 (inactive) | 0.593 (inactive) | -0.229 (inactive) | 0.0207 (inactive) | 0.348 (inactive) | -2.62 | -0.227
